Molecules are shown by their SMILES. Results filed as inconclusive are left out. Calls of active or inactive are those of the source. Calls follow the shape of the dose curve; as a rule, active = well fitted activation curve with a large enough effect; inconclusive = small, poorly fitted or top-dose-only effect; inactive = no such curve, though single readings can be large or run the other way.

The nature of this test: Confirmation Concentration-Response Assay for Enhancers of SMN2 Splice Variant Expression for Further Probe SAR. To be noted: HEK293 SMN2 exon7-luciferase splicing reporter, luminescence, 30-36 h; series mostly up to 46.1 µM. The text has this: NIH Chemical Genomics Center [NCGC] NIH Molecular Libraries Probe Production centers Network [MLPCN] MLPCN Grant: R03 MH084179-01 Assay Submitter (PI): Elliot Androphy NCGC Assay Overview: Spinal muscular atrophy (SMA) is caused by insufficient levels of the survival motor neuron protein SMN. The SMN locus on chromosome 5q13 contains two inverted copies of SMN called SMN1 and SMN2 which are 99% identical at the amino acid level. SMN1 is a fully functional protein and SMN2 skips exon 7 90% of the time. Skipping of exon 7 produces non-functional protein product. 10% of the SMN2 protein includes exon 7 and is fully functional. In the SMA disease state, mutations in the SMN1 locus are the cause of the disease state. Because only 10% of SMN2 is of the fully functional form, it is not sufficient to overcome the deficiency produced by the loss of the SMN1 product. A therapy that either increase the amount of SMN2 product made or to increase the inclusion of exon 7 has been proposed for the treatment of SMA. We have designed an assay to identify small molecules that can increase the amount of functional SMN2 product by appending a luciferase reporter gene after the native SMN2 gene, such that inclusion of exon 7 in the expressed product places the luciferase sequence in frame, thus generating functional luciferase enzyme.
NCGC Assay Protocol Summary: This screen utilizes a luciferase reporter gene assay, combining the promoter with the major portion of the native SMN2 cDNA (exons 1 -7, intron 8 , exon 8 fused to luciferase) stably expressed in HEK293 cells. Compounds that increase luciferase signal presumably enhance expression of the functional SMN2 splice variant. Passaging media contained DMEM w/ glutamax (+phenol red) 10% FCS, 1x pen/strep, 200 ug/ml hygro, 1x sodium pyruvate. Assay media contained DMEM w/ glutamax (-phenol red) 10% FCS, 1x pen strep, 1x pyruvate Sequence, Parameter, Value, Description (1) Cells, 5 uL, 2000 cells/well, 1536 TC treated White solid bottom plate (2) Time, 10-12 hours, 37C 5% CO2 (3) Compound, 23 nl, MLSMR Library (4) Control Compound, 23 nL, Sodium butyrate st 4.5mM (final) conc (5) Time, 30-36 hours, 37C 5% CO2 (6) Reagent, 3 ul, One Glo (TM) from Promega (7) Time, 5-15 minutes, Room temp (8) Detector, Viewlux: luminescent read, 60 second integration, high speed 2x binning Keywords: Spinal muscular atrophy, SMA, SMN2, high throughput screening, MLSMR, MLPCN, NIH Roadmap, qHTS and NCGC
As for `CC(C)Oc1cccc(-c2cnc(N3CCC(C(N)=O)CC3)s2)c1`, the Potency is 0.0688 µM (active). Next, `NC(=O)C1CCN(c2nc(-c3cccc4sc5ccccc5c34)cs2)CC1`: 13.7 µM (active). Next, `N#Cc1cccc(-c2csc(N3CCC(C(N)=O)CC3)n2)c1`: “inactive”; `CC(C)Oc1cccc(-c2ccnc(N3CCC(C(N)=O)CC3)n2)c1`: 0.154 µM (active).

Consider `CN(C)c1cccc(-c2ncc(F)c(N3CCC(C(N)=O)CC3)n2)c1`, for which the Potency was 2.44 µM (active). `NC(=O)C1CCN(c2ncc(-c3ccc4c(c3)OCCO4)s2)CC1`: the Potency is 0.0867 µM (active). Next, `CC(C)Oc1ccc(-c2csc(N3CCC(C(N)=O)CC3)n2)cc1`: 3.87 µM (active). Take `NC(=O)C1CCN(c2nccc(Cl)n2)CC1`: the Potency entry was “inactive”.

As for `Cc1ccc(-c2ccnc(N3CCC(C(N)=O)CC3)n2)cc1`, the Potency is 0.308 µM (active). As to `NC(=O)C1CCN(c2nc(-c3ccc(Cl)cc3)cs2)CC1`, the Potency was 1.09 µM (active). For `CN(C)c1cccc(-c2nnc(N3CCC(C(N)=O)CC3)s2)c1` the value was 0.218 µM (active). As to `CN(C)c1cccc(-c2cnc(N3CCC(c4ncc[nH]4)CC3)s2)c1`, the Potency is 3.45 µM (active). Next, `NC(=O)C1CCN(c2ncc(-c3cccc(N4CCCCC4)c3)s2)CC1`: 1.09 µM (active); `Cc1cnc(N2CCC(C(N)=O)CC2)nc1-c1cccc(N(C)C)c1`: “inactive”. As for `c1c[nH]c(C2CCN(c3ncc(-c4ccc5c(c4)OCCCO5)s3)CC2)n1`, the Potency is 2.18 µM (active).

As to `CNC(=O)C1CCN(c2nc(-c3ccc(Br)cc3)cs2)CC1`, the Potency was 4.87 µM (active). For `O=C(NCCCCc1ccccc1)C1CCN(c2nc(-c3ccc(Br)cc3)cs2)CC1` the value was “inactive”; for `CN(C)c1cccc(-c2cnc(N3CCC(C(N)=O)CC3)nc2)c1`, 0.547 µM (active). Consider `NC(=O)C1CCN(c2ncc(-c3ccc4c(c3)OCCCO4)s2)CC1`, for which the Potency is 0.0307 µM (active). For `CCOc1ccc(-c2csc(N3CCC(C(N)=O)CC3)n2)cc1` the value was 3.07 µM (active). Next, `CS(=O)(=O)c1ccc(-c2csc(N3CCC(C(N)=O)CC3)n2)cc1`: “inactive”; `CCOC(=O)C1CCN(c2ncc(-c3ccc4c(c3)OCCCO4)s2)CC1`: 0.0274 µM (active); `Brc1ccc(-c2csc(N3CCC(c4nn[nH]n4)CC3)n2)cc1`: 17.3 µM (active). For `NC(=O)C1CCN(c2nnc(-c3ccc4c(c3)OCCCO4)s2)CC1` the value was 0.0972 µM (active). `NC(=O)C1CCN(c2nc(-c3ccc(N4CCCCC4)nc3)cs2)CC1`: the Potency is 3.45 µM (active).

In the case of `Cc1cccc(-c2csc(N3CCC(C(N)=O)CC3)n2)c1`, the Potency was 15.4 µM (active). `CC(=O)N1CCN(c2nc(-c3ccc(Br)cc3)cs2)CC1`: the Potency was 2.44 µM (active). Next, `Brc1ccc(-c2csc(N3CCNCC3)n2)cc1`: “inactive”; `NC(=O)C1CCN(c2nc(-c3ccc4c(c3)CCO4)cs2)CC1`: 12.2 µM (active). For `O=C(Nc1ccccc1)C1CCN(c2nc(-c3ccc(Br)cc3)cs2)CC1`, the Potency was 1.54 µM (active). For `NC(=O)C1CCN(c2ncc(-c3cccc(N4CCCC4)c3)s2)CC1` the value was 0.345 µM (active); for `NC(=O)C1CCN(c2ncc(Br)cn2)CC1`, “inactive”. Next, `CC(=O)C1CCN(c2ncc(-c3cccc(N(C)C)c3)s2)CC1`: 2.74 µM (active). For `NC(=O)C1CCN(c2nccc(-c3ccc4c(c3)OCCO4)n2)CC1` the value was 1.09 µM (active); for `O=C(O)C1CCN(c2nc(-c3ccc(Br)cc3)cs2)CC1`, 2.44 µM (active).

As for `COc1cccc(-c2csc(N3CCC(C(N)=O)CC3)n2)c1`, the Potency is 1.09 µM (active). Next, `NC1CCN(c2nc(-c3ccc(Br)cc3)cs2)CC1`: 1.94 µM (active); `CC(=O)NC1CCN(c2nc(-c3ccc(Br)cc3)cs2)CC1`: “inactive”; `NC(=O)C1CCN(c2ncc(-c3cccc(N4CCOCC4)c3)s2)CC1`: 1.94 µM (active).

In the case of `NC(=O)C1CCN(c2ncc(-c3ccc4c(c3)OCO4)s2)CC1`, the Potency is 0.0487 µM (active).

For the origin of these results see PubChem BioAssay AID488832 (National Center for Advancing Translational Sciences (NCATS), 2010).
